Source: PubChem BioAssay
Activity calls are given as the source filed them. How the calls were made is not given here.

target: Protein kinase 7 (PK7), Plasmodium falciparum 3D7 (PF3D7_0213400) (UniProt Q7YTF7); assay: inhibition of Plasmodium PK7 catalytic activity – biochemical, TCAMS antimalarial set, Kinase-Glo luminescence (AID 1159587); details: recombinant PfPK7, Kinase-Glo ATP depletion luminescence
Sequence (Q7YTF7 1-343): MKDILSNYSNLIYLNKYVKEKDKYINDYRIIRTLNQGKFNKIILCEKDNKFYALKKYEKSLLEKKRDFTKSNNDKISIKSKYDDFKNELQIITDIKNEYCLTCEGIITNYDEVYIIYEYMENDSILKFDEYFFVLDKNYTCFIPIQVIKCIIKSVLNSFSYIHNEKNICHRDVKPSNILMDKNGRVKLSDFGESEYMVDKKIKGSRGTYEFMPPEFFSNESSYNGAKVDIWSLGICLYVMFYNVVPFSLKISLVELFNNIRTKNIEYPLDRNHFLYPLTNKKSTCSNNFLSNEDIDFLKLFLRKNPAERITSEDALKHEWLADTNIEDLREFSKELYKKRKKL

outcome, inactive:
CN(C)CCOc1cc(O)c2c(c1)OC(C)(C)C=C2c1cccs1
COc1ccc(Nc2nccc(N3CCC(NC(=O)Nc4ccc5c(c4)OCO5)C3)n2)cc1 (stereo unspecified)
O=C(NCCCCN1CCN(c2cccc(Cl)c2Cl)CC1)c1ccc2c(c1)CCN(C1CCC1)CC2
CNC(=O)c1cnc(Nc2ccc(N3CCN(C)CC3)cc2)nc1Nc1cccc(OC)c1
CC(C)n1ncc2c(C(=O)N3CCCC4CCCCC43)cc(C3CC3)nc21 (stereo unspecified)
O=C(Nc1cc(C(F)(F)F)cc(C(F)(F)F)c1)c1cc(C(F)(F)F)cc(C(F)(F)F)c1
CC(C)c1sc(N2CCN(C)CC2)nc1C(=O)Nc1ccc(F)cc1C(F)(F)F
O=C(NCCc1ccccc1)[C@H](Cc1ccccc1)Nc1ccnc(NCC2CCCCC2)n1
C=CCc1cc(OC)ccc1OCCCOc1c(C)nc(N)nc1N
COc1cc(Nc2nccc(N3CCC(NC(=O)c4cccc(C#N)c4)C3)n2)cc(OC)c1OC (stereo unspecified)
Cc1ccc(NC(=O)c2ccc3ncccc3c2)cc1OC1CCN(Cc2ccsc2)CC1
COc1cccc(N(CCCN2C(=O)c3cccc4cccc(c34)C2=O)C(=O)c2ccccc2C)c1
Cc1cccc2[nH]c(-c3ccc(-c4cccc(CN5CCC(CO)CC5)c4)s3)nc12
Nc1nc(N)c2c(Oc3cccnc3)cccc2n1
COc1cc2nc(Nc3ccc(C)cc3)nc(Nc3ccc(C)cc3)c2cc1OC
Cc1cc(N[C@@H](Cc2ccccc2)C(=O)NCCc2ccccc2)nc(NCC2CCCCC2)n1
